Among all 2,400 compounds or so, about 750 (31%) were called active.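 The calls were made as follows: active = median signal gain over dofetilide-blocked control wells reaching their mean plus 3 SD, so readout 1 at least 0; inactive = the rest.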 This is one part of the list.

Voltage-gated inwardly rectifying potassium channel KCNH2 (Homo sapiens), sequence (Q12809 whole entry, looked up): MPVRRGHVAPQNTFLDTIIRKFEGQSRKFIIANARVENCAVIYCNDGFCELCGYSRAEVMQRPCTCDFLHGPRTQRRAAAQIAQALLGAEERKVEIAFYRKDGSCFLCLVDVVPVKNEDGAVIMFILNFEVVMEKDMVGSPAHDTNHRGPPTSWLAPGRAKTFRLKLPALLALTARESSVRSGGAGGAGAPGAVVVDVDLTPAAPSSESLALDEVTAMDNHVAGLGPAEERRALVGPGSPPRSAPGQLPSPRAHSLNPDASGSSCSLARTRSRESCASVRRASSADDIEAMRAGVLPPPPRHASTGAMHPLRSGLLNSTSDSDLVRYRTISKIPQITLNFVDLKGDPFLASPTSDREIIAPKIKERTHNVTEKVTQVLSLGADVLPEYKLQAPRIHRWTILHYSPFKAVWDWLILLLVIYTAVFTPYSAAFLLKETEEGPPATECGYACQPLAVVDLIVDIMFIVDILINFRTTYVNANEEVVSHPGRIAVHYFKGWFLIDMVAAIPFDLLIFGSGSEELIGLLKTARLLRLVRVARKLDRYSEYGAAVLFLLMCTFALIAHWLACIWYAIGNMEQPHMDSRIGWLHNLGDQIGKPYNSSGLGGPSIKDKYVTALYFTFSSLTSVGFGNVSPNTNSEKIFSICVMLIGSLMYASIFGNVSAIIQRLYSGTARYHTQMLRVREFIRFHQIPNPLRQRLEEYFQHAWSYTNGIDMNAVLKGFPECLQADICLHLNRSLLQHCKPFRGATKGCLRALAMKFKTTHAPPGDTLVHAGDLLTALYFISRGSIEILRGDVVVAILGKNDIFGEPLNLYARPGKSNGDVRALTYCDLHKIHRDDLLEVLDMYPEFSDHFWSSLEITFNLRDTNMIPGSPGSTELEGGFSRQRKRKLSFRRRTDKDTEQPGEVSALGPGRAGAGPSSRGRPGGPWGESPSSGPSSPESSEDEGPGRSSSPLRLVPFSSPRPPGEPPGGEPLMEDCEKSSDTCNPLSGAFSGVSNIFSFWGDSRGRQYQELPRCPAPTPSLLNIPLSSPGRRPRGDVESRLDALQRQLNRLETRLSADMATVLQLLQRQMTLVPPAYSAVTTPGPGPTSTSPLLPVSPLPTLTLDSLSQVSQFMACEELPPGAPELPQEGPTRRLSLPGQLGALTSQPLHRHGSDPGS

The assay addresses Voltage-gated inwardly rectifying potassium channel KCNH2 (Homo sapiens) (UniProt Q12809). The assay is described as follows: modulators restoring hERG flux under dofetilide – cell-based, thallium flux, duplicate retest, dofetilide IC70, confirmation (AID 1835). The following applies: hERG cell line, FluxOR thallium flux, dofetilide-blocked; at 10 µM; active compounds read high. On the technique in general: Block of hERG is tested as a sign of cardiac risk.
Take `Cc1[nH]cnc1CSCCN`: the activity increase over dofetilide control, less the hit threshold was -2% (inactive).
As for `COc1ccc(NC(=O)C(=O)NNC(=O)c2cccs2)c(OC)c1`, the activity increase over dofetilide control, less the hit threshold is 28% (active).
Take `Cc1cc(C(=O)NCc2ccc(S(N)(=O)=O)cc2)ccc1[N+](=O)[O-]`: the activity increase over dofetilide control, less the hit threshold was -15% (inactive).
Take `Cc1nc(SCC(=O)NCC2CCCO2)c2c3c(sc2n1)CCCC3` (stereo not drawn): the activity increase over dofetilide control, less the hit threshold is 9% (active).
For `O=C(COc1ccccc1[N+](=O)[O-])Nc1cc(Cl)ccc1C(=O)O`, the activity increase over dofetilide control, less the hit threshold was -10% (inactive).
On to `O=C(CCc1ccc(S(=O)(=O)N2CCCCC2)cc1)c1nnc(-c2ccccc2)o1`, for which the activity increase over dofetilide control, less the hit threshold is -14% (inactive).
On to `S=c1[nH]nc(-c2ccccn2)n1/N=C/c1ccc(-c2ccccc2Br)o1`, for which the activity increase over dofetilide control, less the hit threshold is -16% (inactive).
To `O=[N+]([O-])c1ccc(-c2ccc(/C=N/n3cnnc3)o2)c(Br)c1` belongs 12% (active); to `CN(C)/C=C1/C(=O)N(c2ccc([N+](=O)[O-])cc2)N=C1c1ccccc1`, 2% (active).
Regarding `COc1ccc(-c2nc3ccc(C(=O)NCC(OC)OC)cc3nc2-c2ccc(OC)c(OC)c2)cc1OC`, the activity increase over dofetilide control, less the hit threshold was -14% (inactive).
Take `c1ccc(-c2n[nH]c(-c3ccccn3)n2)cc1`: the activity increase over dofetilide control, less the hit threshold is 7% (active).
`Cc1cccc(/C=N/n2c(COc3ccccc3)n[nH]c2=S)c1`: the activity increase over dofetilide control, less the hit threshold is 1% (active).
As for `Cc1cc(C(=O)CCC(=O)NC(C)c2ccc(S(N)(=O)=O)cc2)c(C)s1` (stereo not drawn), the activity increase over dofetilide control, less the hit threshold is -15% (inactive).
For `COC(=O)CSc1nc2c(c(-c3ccc(C)o3)c1C#N)CCCC2`, the activity increase over dofetilide control, less the hit threshold is -18% (inactive).
Regarding `COc1ccc(CC(=O)Nc2ccccc2Oc2ccccc2)cc1`, the activity increase over dofetilide control, less the hit threshold was -13% (inactive).
For the compound `CS(=O)(=O)Nc1cccc(-c2cn3ccccc3n2)c1`, the activity increase over dofetilide control, less the hit threshold is -13% (inactive).
To `CCOc1ccc(C(=O)N/N=C/c2cc([N+](=O)[O-])cs2)cc1` belongs 0% (inactive); to `CC1=[N+]([O-])C(C)(C)C(c2ccc(Br)cc2)=[N+]1[O-]`, -3% (inactive).
To `Cn1ncc2c(NNC(=O)Cc3ccccc3)ncnc21` belongs -13% (inactive); to `CCOC(=O)C1CCN(S(=O)(=O)c2cccc3nonc23)CC1`, 2% (active).
As for `CC(=O)C1=C(C)NC(=O)NC1/C=C/c1ccccc1` (stereo not drawn), the activity increase over dofetilide control, less the hit threshold is -1% (inactive).
Take `O=C(O)c1ccc(CNC(=O)C23CC4CC(CC(C4)C2)C3)cc1`: the activity increase over dofetilide control, less the hit threshold was -3% (inactive).
To `O=C(COc1ccccc1)NC(=S)Nc1ccc2c(c1)Cc1ccccc1-2` belongs -9% (inactive); to `CC(=O)c1n[nH]nc1NC(=O)c1ccccc1`, -1% (inactive); to `CN(Cc1ccccc1)C1CCN(Cc2ccccc2[N+](=O)[O-])CC1`, -16% (inactive).
Take `COc1ccc(/C=N/NC(=O)c2ccncc2)cc1CN1CCCc2ccccc21`: the activity increase over dofetilide control, less the hit threshold is 3% (active).
To `COc1cccc(C(=O)Nc2cccc(-c3ccc(N4CCOCC4)nn3)c2)c1` belongs -14% (inactive); to `Cc1ccc(S(=O)(=O)n2cnc3ccccc32)c(C)c1`, -13% (inactive).

For the origin of these results see PubChem BioAssay AID1835 (Johns Hopkins Ion Channel Center, 2009).
